Data: PubChem BioAssay (NCI)
Where “and” joins values, the source holds several entries; their conditions need not be identical. Identical values can stand only once. The panel holds about 79,000 compounds, 15% with a hit somewhere; the sample as a whole holds those more often. Calls of active or inactive are those of the source. No stated cut-off is given here; in the data, active means growth inhibition above about 70%; inactive means the rest.

What was measured:
[1] = NCI Yeast Anticancer Drug Screen. Data for the rad50 strain (AID 155);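 further: 0% = growth of vehicle-only cultures of the same strain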; conditions: S. cerevisiae rad50 strain growth inhibition, hits give high values
How it was run: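 Yeast carrying a defined DNA repair defect were exposed to test compounds, and growth was compared with vehicle-treated controls to give percent inhibition.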

[2] = NCI Yeast Anticancer Drug Screen. Data for the mec2-1 strain (AID 157); conditions: S. cerevisiae mec2-1 strain, hits give high values
How it was run: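 Strain: mec2-1 (DNA repair/cell cycle alteration). Compound exposure, then growth measured; inhibition expressed relative to vehicle.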

[3] = NCI Yeast Anticancer Drug Screen. Data for the sgs1 mgt1 strain (AID 161);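 further: 0% = growth of cultures given vehicle only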; conditions: S. cerevisiae sgs1 mgt1 strain, hits give high values
How it was run: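 Genetically altered yeast, compound exposure, growth inhibition relative to vehicle.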

[4] = NCI Yeast Anticancer Drug Screen. Data for the cln2 rad14 strain (AID 165);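 further: 0% = growth equal to vehicle treated cultures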; conditions: S. cerevisiae cln2 rad14 strain, hits give high values
How it was run: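 Compounds are applied to the cln2 rad14 yeast strain, and growth is then compared with that of vehicle-treated cultures to give inhibition.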

[5] = NCI Yeast Anticancer Drug Screen. Data for the bub3 strain (AID 167); conditions: S. cerevisiae bub3 mutant strain, hits give high values
How it was run: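 Compounds were applied to a genetically altered yeast strain carrying a cell-cycle control defect. Growth inhibition was scored against vehicle-treated controls.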

[6] = NCI Yeast Anticancer Drug Screen. Data for the mlh1 rad18 strain (AID 175); conditions: S. cerevisiae mlh1 rad18 strain growth inhibition, hits give high values
How it was run: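 Read-out is yeast growth inhibition, calculated against vehicle-only controls. The compound was applied to a strain engineered with DNA damage repair alterations.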

[7] = at 5.0 µM (retest, dose inferred, filed as 0.5)
[8] = at 50.0 µM (retest, dose inferred, filed as 5.0)

SMILES | growth inhibition ([1]; at 50.0 µM) | growth inhibition ([2]; at 50.0 µM) | growth inhibition ([3]; at 50.0 µM) | growth inhibition ([4]; at 50.0 µM) | growth inhibition ([5]; at 50.0 µM) | growth inhibition ([6]; at 50.0 µM) | growth inhibition [2, 7] | growth inhibition [2, 8] | growth inhibition [3, 7] | growth inhibition [3, 8] | growth inhibition [4, 7] | growth inhibition [4, 8] | growth inhibition [5, 7] | growth inhibition [5, 8] | growth inhibition [6, 7] | growth inhibition [6, 8] | growth inhibition [1, 7] | growth inhibition [1, 8]
CC(CN(C)C)C(=O)c1ccccc1 (stereo not given) | -3.95% (inactive) and -8.85% (inactive) and 34% (inactive) | -43.7% (inactive) and -18.4% (inactive) and 16.6% (inactive) | -4.85% (inactive) and -15.9% (inactive) and 18.1% (inactive) | 20.3% (inactive) and -14.4% (inactive) and 14.4% (inactive) | -23.1% (inactive) and -11.6% (inactive) and 18.4% (inactive) | 0.3% (inactive) and -18.9% (inactive) and 23.1% (inactive) |  |  |  |  |  |  |  |  |  |  |  | 
CC(=O)OC(CCl)C(C)[N+](=O)[O-] (stereo not given) |  | 98.5% (active) | 46.6% (inactive) | 36.9% (inactive) | 97.7% (active) | 43.4% (inactive) | 5% (inactive) | 96% (active) | 7% (inactive) | 75% (active) | 6% (inactive) | 83% (active) | 6% (inactive) | 99% (active) | 5% (inactive) | 86% (active) |  | 
Nc1ccc2nc3ccccc3nc2c1 | 97% (active) |  | 64.8% (inactive) | 74% (active) | 75.8% (active) | 88.4% (active) |  |  | -22% (inactive) | 77% (active) | -10% (inactive) | 44% (inactive) | -4% (inactive) | 78% (active) | 4% (inactive) | 90% (active) | -11% (inactive) | 95% (active)
COC(=O)C(=O)N(c1cc(C)ccc1C)c1cc(C)ccc1C | 96.2% (active) |  | 95% (active) | 63.1% (inactive) | 94.3% (active) | 92.7% (active) |  |  | 0% (inactive) | 57% (inactive) | 6% (inactive) | 26% (inactive) | 3% (inactive) | 59% (inactive) | -3% (inactive) | 81% (active) | -1% (inactive) | 85% (active)
CCCC(=O)OCC1CC2C=CC1C2 (stereo not given) |  | -7.65% (inactive) | -18.3% (inactive) | 79.2% (active) | 15% (inactive) | -3.9% (inactive) | 0% (inactive) | 2% (inactive) | 0% (inactive) | -1% (inactive) | -7% (inactive) | 3% (inactive) | -3% (inactive) | 2% (inactive) | -1% (inactive) | -5% (inactive) |  | 
NCc1ccccc1-c1c2nc(c(-c3ccccc3CN)c3ccc([nH]3)c(-c3ccccc3CN)c3nc(c(-c4ccccc4CN)c4ccc1[nH]4)C=C3)C=C2 |  | 83% (active) | 86.2% (active) | 78.8% (active) | 79.7% (active) | 76.2% (active) | 34% (inactive) | 83% (active) | 37% (inactive) | 82% (active) | 32% (inactive) | 66% (inactive) | 37% (inactive) | 90% (active) | 54% (inactive) | 84% (active) |  | 
COc1c(O)ccc2c1CN1CCc3cc4c(cc3C1C2)OCO4 (stereo not given) |  | 21.4% (inactive) | 49.2% (inactive) | -16.2% (inactive) | 50.9% (inactive) | 72.2% (active) | 9% (inactive) | 21% (inactive) | 9% (inactive) | 65% (inactive) | 15% (inactive) | 22% (inactive) | 6% (inactive) | 60% (inactive) | 11% (inactive) | 35% (inactive) |  | 
O=C1OC(c2ccc3c(c2)OCO3)Sc2ccccc21 (stereo not given) | 30.1% (inactive) | 9.85% (inactive) |  | -2.5% (inactive) | 68.3% (inactive) | 25.8% (inactive) | -4% (inactive) | -9% (inactive) |  |  | -2% (inactive) | 4% (inactive) | 9% (inactive) | 52% (inactive) | -6% (inactive) | 27% (inactive) | 11% (inactive) | 24% (inactive)
CC1C2CCC3C4CC=C5CC(N(C)C)CCC5(C)C4CCC32CN1C (stereo not given) | -9.65% (inactive) and 13.9% (inactive) and -0.1% (inactive) | -3.8% (inactive) and 1% (inactive) and -6.15% (inactive) | -8% (inactive) and 7.6% (inactive) and -3.15% (inactive) | 7.25% (inactive) and 0.15% (inactive) and 30.5% (inactive) | -6.35% (inactive) and 18.9% (inactive) and 33.6% (inactive) | 9.35% (inactive) and 23.6% (inactive) and -7.35% (inactive) |  |  |  |  |  |  |  |  |  |  |  | 
O=C(c1ccccc1)C1C(=O)c2ccccc2C1=O | -10.2% (inactive) and -25.2% (inactive) and 23.2% (inactive) | 1.1% (inactive) and -21.3% (inactive) and 20% (inactive) | -5.1% (inactive) and 12.2% (inactive) and 24.1% (inactive) | -20.8% (inactive) and 17.2% (inactive) and 17.1% (inactive) | -10.4% (inactive) and -2.95% (inactive) and 19.4% (inactive) | -7.6% (inactive) and -26.1% (inactive) and 18.5% (inactive) |  |  |  |  |  |  |  |  |  |  |  | 
BrCC(Br)Cc1ccc2c(c1)OCO2 (stereo not given) | 20.8% (inactive) |  | 49.4% (inactive) | -21.6% (inactive) | 4.7% (inactive) | 56.9% (inactive) |  |  | 3% (inactive) | 60% (inactive) | 6% (inactive) | 21% (inactive) | 14% (inactive) | 39% (inactive) | -1% (inactive) | 84% (active) | 5% (inactive) | 30% (inactive)
Clc1ccccc1CN1COc2c(cc(Cl)c3cccnc23)C1 |  | 99.5% (active) | 99.4% (active) | 98.8% (active) | 99.3% (active) | 99% (active) | 6% (inactive) | 99% (active) | 87% (active) | 100% (active) | 6% (inactive) | 99% (active) | 61% (inactive) | 99% (active) | 97% (active) | 99% (active) |  | 
O=C1C(Cl)=C(c2ccc([N+](=O)[O-])cc2)C(=O)c2c(O)cccc21 | 90% (active) |  | 91.7% (active) | 90% (active) | 90.8% (active) | 88.3% (active) |  |  | 28% (inactive) | 95% (active) | 82% (active) | 97% (active) | 99% (active) | 94% (active) | 99% (active) | 97% (active) | 79% (active) | 95% (active)
CC(C)N=C(NC(C)C)SCCCCCCSC(=NC(C)C)NC(C)C |  | -17.2% (inactive) | 2.4% (inactive) | 76.2% (active) | -16.2% (inactive) | 6.9% (inactive) | -1% (inactive) | 1% (inactive) | -7% (inactive) | 1% (inactive) | -6% (inactive) | -1% (inactive) | 3% (inactive) | -2% (inactive) | -1% (inactive) | -5% (inactive) |  | 
CNCCCNc1c2cc(OC)ccc2nc2cccc([N+](=O)[O-])c12 |  | 88.2% (active) | 78.3% (active) | 85.3% (active) | 55.5% (inactive) | 78.6% (active) | -10% (inactive) | 97% (active) | 49% (inactive) | 94% (active) | 41% (inactive) | 98% (active) | -31% (inactive) | 52% (inactive) | 41% (inactive) | 97% (active) |  | 
COc1ccc(-c2c(C(=O)O)[nH]c3ccccc23)cc1 |  | 97.5% (active) | 97.5% (active) | 98.5% (active) | 96.2% (active) | 99% (active) | 12% (inactive) | 87% (active) | 35% (inactive) | 98% (active) | 25% (inactive) | 88% (active) | 58% (inactive) | 98% (active) | 65% (inactive) | 97% (active) |  | 
CN(C)c1ccc2c(NCCCCCCNc3ccnc4cc(N(C)C)ccc34)ccnc2c1 | 84.5% (active) |  | 53.4% (inactive) | 29.4% (inactive) | 30.5% (inactive) | -5.8% (inactive) |  |  | 16% (inactive) | 98% (active) | 1% (inactive) | 92% (active) | -2% (inactive) | 97% (active) | 14% (inactive) | 95% (active) | 10% (inactive) | 95% (active)
O=CC(O)C(O)C(O)C(O)C(O)CO (stereo not given) | -13.5% (inactive) and 36% (inactive) and -23.8% (inactive) | -1.55% (inactive) and -10.8% (inactive) and -7.35% (inactive) | -8.85% (inactive) and -1.5% (inactive) and -6.45% (inactive) | -56.4% (inactive) and -44.2% (inactive) and -19.8% (inactive) | 7.5% (inactive) and 25.1% (inactive) and -0.4% (inactive) | -12.4% (inactive) and 19.2% (inactive) and 4.25% (inactive) |  |  |  |  |  |  |  |  |  |  |  | 
COc1cccc(C2Nc3ccccc3C(=O)N2N2CCOCC2)c1 (stereo not given) | 50.9% (inactive) |  | 32.4% (inactive) | -21.6% (inactive) | 7.4% (inactive) | -5.05% (inactive) |  |  | 1% (inactive) | 0% (inactive) | 0% (inactive) | -6% (inactive) | -2% (inactive) | -5% (inactive) | -2% (inactive) | -3% (inactive) | 3% (inactive) | -2% (inactive)
CCCCCC[C@@H](O)C/C=C\CCCCCCCC(=O)OCCCC | 23.6% (inactive) | 26.1% (inactive) |  | 75.8% (active) | 24.6% (inactive) | 23.9% (inactive) | -4% (inactive) | -7% (inactive) |  |  | -3% (inactive) | -8% (inactive) | -6% (inactive) | -7% (inactive) | 0% (inactive) | 1% (inactive) | -2% (inactive) | -7% (inactive)
Cc1ccc(S(=O)(=O)NNC(C[N+](=O)[O-])c2ccccc2)cc1 (stereo not given) |  | 44.4% (inactive) | 96.2% (active) | 70.7% (active) | 92.7% (active) | 96% (active) | 5% (inactive) | 100% (active) | 23% (inactive) | 99% (active) | 8% (inactive) | 74% (active) | 17% (inactive) | 99% (active) | 36% (inactive) | 99% (active) |  | 
NC(CC(=O)O)c1ccccc1 (stereo not given) | 6.2% (inactive) and -0.2% (inactive) and -0.5% (inactive) | 8.8% (inactive) and -3.45% (inactive) and -4.3% (inactive) | -5.95% (inactive) and 2.35% (inactive) and -0.05% (inactive) | 14.2% (inactive) and -33.1% (inactive) and -4.9% (inactive) | -12.7% (inactive) and -10.4% (inactive) and -18.2% (inactive) | -8.9% (inactive) and 9.75% (inactive) and -24.9% (inactive) |  |  |  |  |  |  |  |  |  |  |  | 
